test system: VDR:RXRa (NR concentration 270 nM, RXRa partner concentration 90 nM); test: PBM binding z-score (relative to random genomic background probes); higher = stronger binding; sequences stand for … in GC…GCGATTGACAGCGTAGAATGAAGG
Experimental: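 Protein-binding microarray (Agilent 4x180K custom design, double-stranded 60-nt probes: 5' GC cap, 34-nt variable region, 24-nt constant primer region; full probe sequence given). Purified or IVT nuclear receptor:RXRα heterodimers (3:1 NR:RXRα, mostly 270:90 nM) or homodimers were incubated for 1 h in PBS with 2% milk and no ligand, then detected with Alexa488 antibodies. Fluorescence from o1-orientation probes (~5 replicates averaged) was converted to z-scores against 500 random hg19 background probes. Variable regions are seed direct-repeat (DR0–DR5) sites, all their single-nucleotide variants and half-site ablations.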

Row | Sequence | PBM binding z-score
1 | GCTAGTTGGCCAGTAAAAGGTCACACACCGGTCG | 3.73
2 | CGTCCAAGGTCAATGCTAGGTCAGTGAAAGCATT | 4.81
3 | CCTTACGGGTCACGAGTTTATAGCACGACGAGCG | 5.73
4 | CATACAGGGTCAGCTAGGGCAGAGTAGGGACGGC | 4.55
5 | CCTACTGGGCCAAAAAGCTCATTGATGCCGATAA | -0.648
6 | ACTAGTAGTTGACTTAGGGCAACCGATACGACGC | 0.0405
7 | CTACGAAGGTGAACAAGGTCGTTGATTACTATTC | 6.15
8 | CCGACTGGGGCAGATAGGTTACCATACCATCCGG | -0.389
9 | TCTTGTAGATCAGGAGGTTAAGAAAGCTGGCCAA | 0.556
10 | CTCGACAGGTCGTGCTCAGGTGAGTATACCAAAC | 0.597
11 | TCTCGGAGCACACGAAGGTCAGAGCTTTCCAGAG | 0.634
12 | GCAGACAGGTGAAACACAGGTAACTCAGGGTGGC | -0.244
13 | ATCTCTAAGTAAAGATAGTTCAGTGAATGCAAAT | 0.741
14 | ACTAGTTGGTCAGCTGAGGTCATACACAATTCGG | 4.73
15 | CCTACTGGGCCAAAAAGGTCATTGAAGCCGATAA | 4.54
16 | CAAACTAGGTCATAGAGGTCAAAGTCCGTGCGTA | 7.8
17 | TCTAGTTGGTCAATGGTCACACACTCGAAATGCG | 0.851
18 | CCGACTGGGGCCAAGGTTACCATACTCAGTACGA | 0.63
19 | CGTCCAAGGTCAAGGTCAGTGATAGAGACTCGAA | 4.95
20 | TCTTGGAGATCAACAGGAGGTTAAGAAAGATCGA | 0.539

Row | Sequence | PBM binding z-score
21 | TCGTATAGGTAAAAGGTGAAAGTCGGTGTGGTAA | 1.58
22 | GCTACTGGGGCAAAGCAGGTTACCATAAGGTTGG | 0.028
23 | CCAGACAGGTGAAATGTAACTCAGTCTGGTACGC | 0.0659
24 | ACTAGCAGGCCAAGATTGGGTCACTCAAACAAAG | 0.16
25 | ACTAGTTGGTCATCTGAGGTCACACACAATTCGG | 5.04
26 | TCTAGTTGGTCAGAGGTCACACACTCGAAATGCG | 4.95
27 | CTCGAAAGGTCGTGCTCAGTTGAGTATACCAAAC | 3.59
28 | AGGATGAGGTTAAGATCAGGGAAACAGAATACAT | 1.39
29 | CGTCCAAGGTCCAAGGTCAGTGAAGAGATGACGG | 1.6
30 | ATCTCTTGGTAAAAGTTCAGTGAATCCCGAGGAT | 1.14
31 | TCATATAGGTAAACAGTTGAAAGTCCGTAAGTTA | 1.13
32 | CGAACTAGGTTAAGGACAGTGAATCTCCGCACGC | -0.159
33 | ACAGACAGGTGAGCGAAGGTAACTCAGCTGGACG | -0.641
34 | ATCTCTAGGTAACCAAGTTCAATGAATGCCGAAC | 4.66
35 | CCTAATGGGCCATTCAGAGGTCATTGATCATATG | 4.1
36 | GCGACTGGGGCATCAGCAGGCTACCATAACTTAA | -0.769
37 | CCTTACGGGTCACTCCAGGTTATAGTATCGGAGT | 4.39
38 | AGAATGAGGTTATACGTACATCAGGGAAGAAAGT | 1.67
39 | GCTAGCATGCCATTTGGGTCACTCAATGACGGGC | 0.372
40 | TCACATAGGTAAATGCTAGGTGAAAGTCCGATCT | 0.334
